Screen size: about 2,100 compounds; about 760 (36%) were called active.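 The calls were made as follows: active = thallium-flux fluorescence traces judged by eye to show enhanced or reduced glutamate response, manual score 1 or -1, so both directions (some results past the limit were not filed as active); inactive = the rest, including fluorescent or raised-baseline compounds.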 The list is a sample of the results.

This experiment in a line: non-GIRK thallium flux modulation in mGlu8 cells, confirmation, counter-screen for GIRK activator project, cell-based, HEK-293 rmGlu8, no GIRK (AID 623868).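 Also: extra codes mark interference with 3 for fluorescent and 4 for baseline rise.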 The following applies: thallium flux fluorescence, at 10 µM, actives lie on both sides, codes: 1 enhancer, -1 blocker, 0 none, thallium stimulus containing EC20 glutamate. Background: Counterscreens check selectivity or assay interference.
Turning to `CCOC(=O)c1cnn2c1[nH]c(=O)c1ccccc12`, the manual score was 1 (active).
As for `O=C1CC(c2ccncc2)c2cc3c(cc2N1)OCCO3` (configuration not stated), the manual score was 0 (inactive).
As to `CCN(CC)CCCN1C(=O)c2oc3ccccc3c(=O)c2C1c1cccs1` (configuration not stated), the manual score is 1 (active).
For the molecule `CCCOc1ccc(C(=O)NNC(=S)NC(=O)CC)cc1`, the manual score was 1 (active).
Consider `S=c1[nH]nc(-c2ccco2)n1/N=C/c1ccc(Cl)cc1Cl`, for which the manual score is 1 (active).
On to `O=C(NC(=S)NNC(=O)c1cccs1)c1ccc(Br)o1`, for which the manual score is 1 (active).
Turning to `CCOC(=O)c1oc2nc(C(C)C)c3c(c2c1N)CC(C)(C)OC3`, the manual score was 0 (inactive).
Regarding `CCc1nnc(NC(=O)CSc2nnc(C3CCCCC3)n2-c2cccc(Cl)c2)s1`, the manual score is -0.5 (inactive).
As for `Cc1cccc(CSc2cccc3cccnc23)c1`, the manual score was 1 (active).
With `COc1ccc(CC(=O)Nc2cc(=O)n(C)c(=O)n2C)cc1` the figure was 0 (inactive); with `CCc1nc2cc(Cl)c(Cl)cc2[nH]1`, 0 (inactive).
Next, `O=C(NC(=S)N1CCCCC1)c1cccs1`: 1 (active).
Turning to `O=C(Nc1ccc(F)cc1)c1cccnc1N1CCOCC1`, the manual score is 0 (inactive).
With `CCOC(=O)c1ccc(CNCc2ccc(Br)cc2)cc1` the figure was 0 (inactive); with `Cn1c(C(=O)OC(C(=O)NC2CCCCC2)c2ccncc2)cc2sccc21` (configuration not stated), 0 (inactive); with `CC(/C=N/n1c(C2CCCCC2)n[nH]c1=S)=C\c1ccccc1`, 1 (active).
With `Cc1noc(C)c1CSc1nc2ccccc2c(=O)n1-c1ccc(F)cc1F` the figure was 0 (inactive); with `CC(=O)C1=C(C)NC(SCc2ccc(C#N)cc2)=C(C#N)C1c1ccco1` (configuration not stated), 0 (inactive).
For the molecule `CC1=C(n2nnc3ccccc32)C(c2ccccc2)C(C#N)=C(N)O1` (configuration not stated), the manual score is 0 (inactive).
With `CCN(CC)CC(O)COCCC12CC3CC(CC(C3)C1)C2` (configuration not stated) the figure was 0 (inactive); with `S=C(NN=C1CCCCCC1)Nc1ccc(Cl)cc1`, 1 (active); with `COc1ccc(/C=C2\N=C(SC)NC2=O)cc1`, 1 (active).
Take `COc1ccc2c(c1)Sc1ccccc1N2CCN(C)C`: the manual score is 0 (inactive).
On to `COc1ccccc1NC(=O)c1cc(C(=O)Nc2ccccc2OC)cc(N2C(=O)CCC2=O)c1`, for which the manual score is 0 (inactive).
With `CCOc1ccc(-c2nc(-c3ccc(OC)cc3)no2)cc1OCC` the figure was 0 (inactive).
With `Cc1cc(=S)[nH]c2c(C)cccc12` the figure was 1 (active); with `N#CCCN(Cc1ccccc1)C(=S)NC(=O)c1ccccc1`, 1 (active); with `O=C(COc1ccc(Cl)cc1Cl)Nc1ccccn1`, 0 (inactive).
Turning to `CCCCN(CCCC)C(=S)N/N=C/c1c(C)[nH]n(-c2ccccc2)c1=O`, the manual score is 1 (active).
Next, `O=C(Nc1ccc(F)c(F)c1)NC1CCCCC1`: 0 (inactive); `O=C(NC(=S)Nc1cccc(Cl)c1N1CCCC1)c1ccc(-c2cccc([N+](=O)[O-])c2)o1`: 0 (inactive).
For `Cc1ccc(C(=O)NNc2nc3ccccc3nc2C(F)(F)F)cc1`, the manual score was 1 (active).
Next, `O=C(COc1ccccc1)NC(=S)Nc1ccc2c(c1)Cc1ccccc1-2`: 0 (inactive); `O=C(/C=C/c1cccs1)NC(=S)NNC(=O)Cc1cccs1`: 1 (active).
Next, `Cc1ccc(N2C=Nc3ccc(C)c4nc(C)cc2c34)cc1`: -1 (active).
Regarding `O=C(c1ccco1)N1CCN(C(=O)c2cnn3c2NC(c2cccs2)CC3C(F)(F)F)CC1` (configuration not stated), the manual score is 0 (inactive).
Next, `CCN(CC)C(=O)COc1ccc2oc(C)c(C(=O)OC)c2c1`: 0 (inactive).
Take `CCC(=O)Oc1ccc(C/C(=N\O)c2ccc(O)cc2O)o1`: the manual score is -1 (active).
For `COc1cc(OC)cc(C(=O)Nc2nc(-c3ccccc3)c(-c3ccccc3)o2)c1`, the manual score is 1 (active).
Next, `Cc1nccn1CCc1nc(N)nc(N)n1`: 0 (inactive); `Cc1ccc(C(=O)CC(=O)COc2ccc(Cl)cc2C)cc1`: 1 (active); `CCC/C(=N/NC(=O)c1csc(C)c1C)c1ccc(Cl)s1`: 0 (inactive).
Next, `CCOC(=O)C1=C(C)Nc2nnnn2C1c1ccccc1Cl` (configuration not stated): -1 (active).
With `COC(=O)c1nc(NC(C)=O)n[nH]1` the figure was 0 (inactive); with `S=c1[nH]nc(-c2cc3ccccc3o2)n1Cc1ccccc1`, 1 (active); with `COC(=O)c1cc(CSc2nc3ccc(C)cc3[nH]2)oc1C`, -1 (active).
As for `CCN(CC)CCn1c(NC(=O)c2ccc(Cl)cc2)nc2ccccc21`, the manual score was 0 (inactive).
For `S=C(Nc1ccccc1Cl)Nc1ccc(Cl)cc1Cl`, the manual score is 1 (active).
Next, `CCOC(=O)C(C)Sc1nc2c(cnn2-c2ccc(C)cc2)c(=O)[nH]1` (configuration not stated): 0 (inactive); `Cn1c2ccccc2c2cc(C(=O)NNS(=O)(=O)c3ccc(F)cc3)sc21`: 0.5 (inactive).
With `Clc1ccccc1-c1nn2c(COc3ccccc3)nnc2s1` the figure was 0 (inactive).
Next, `CCc1sc(NC(=O)CN2CCOCC2)nc1-c1ccccc1`: -1 (active); `Cc1ccc(C(=O)CC(=O)COc2ccc(Cl)cc2)cc1`: 0 (inactive).
Regarding `CCCCN(CCCC)c1ccc(C(=O)c2ccccc2C(=O)O)c(O)c1`, the manual score was -0.5 (inactive).
Turning to `CCOC(=O)c1ccc(NC(=S)NC(=O)COc2ccccc2)cc1`, the manual score was 0 (inactive).
Next, `CC(=C/c1ccccc1)/C=N/n1c(-c2ccco2)n[nH]c1=S`: 1 (active).
As for `Cc1cc(C)c(NC(=O)c2ccc(S(=O)(=O)N(C)C)cc2)c(C)n1`, the manual score is 0 (inactive).
Next, `CCCCn1c(=N)n(CC(O)COc2cccc(C)c2)c2ccccc21` (configuration not stated): 0 (inactive); `CCNC(=S)Nc1nc2c(cc1C(=O)OCC)CCCC2`: 1 (active); `Oc1ccc2ccc3cccc[n+]3c2c1`: 3 (inactive).
For `CC(C)(C)NC(=O)C(=O)NNC(=O)COc1ccc(Br)cc1`, the manual score is 1 (active).
With `COC(=O)C(C)N(C(=O)c1cccc2ccccc12)c1c(C)cccc1C` (configuration not stated) the figure was -1 (active); with `N#Cc1nc(COc2ccccc2)oc1N1CCN(c2cccc(Cl)c2)CC1`, 0 (inactive); with `Cc1ccc(N=C2CCCN2Cc2ccccc2)c(C#N)c1`, -1 (active).
As for `CCn1c(SCC(N)=O)nc2sc3c(c2c1=O)CCCC3`, the manual score is 1 (active).
As for `CCOC(=O)c1c(NC(=O)CSc2nnc(Cc3csc(N)n3)n2C)sc(C)c1C`, the manual score is -1 (active).
Regarding `CCOc1cc(N2CCOCC2)c(OCC)cc1NC(=O)COC(=O)CCc1c[nH]c2ccccc12`, the manual score was 0 (inactive).
With `COC(=O)c1sc(NC(=S)NC(=O)c2ccccc2)nc1C` the figure was 1 (active); with `CC(C)Oc1cccc(C(=O)NC(=S)Nc2ccccc2)c1`, 1 (active); with `OCCCN=c1cc(-c2ccccc2)oc2ccc(Cl)cc12`, -0.5 (inactive).
With `COc1ccc(/C=N\NC(=S)SCN2C(=O)C3CCC(C)(C2=O)C3(C)C)cc1` (configuration not stated) the figure was 1 (active); with `OC(CNCC1CCCO1)Cn1c2ccc(Br)cc2c2cc(Br)ccc21` (configuration not stated), 0 (inactive); with `O=C(COc1ccc(Br)cc1Br)NC(=S)N1CCCc2ccccc21`, 0.5 (inactive).
Next, `CCOC(=O)N1CCN(C(=O)CSc2ncnc3ccccc23)CC1`: 0 (inactive).
With `CCOC(=O)c1cccc(-n2c(C)cc(C=O)c2C)c1`, the manual score is 0 (inactive).
In the case of `Cc1cc(C(=O)N2CCN(CCc3ccccc3)CC2)no1`, the manual score was 0 (inactive).
As for `Cc1ccc(C)n1-c1ccc(C(=O)NN)cc1`, the manual score is 0 (inactive).
With `CCN(CC)CCCNC(=O)c1cc(-c2ccc(Cl)c(Cl)c2)on1` the figure was 0 (inactive); with `Cc1ccc(-c2nc3ccccc3o2)cc1NC(=S)NC(=O)c1cc2ccccc2o1`, 0 (inactive); with `COc1cccc(NC(=O)C(Sc2nc3ccccc3c(=O)n2CC(C)C)c2ccccc2)c1` (configuration not stated), 1 (active).
`Cc1ccc(N=Nc2ccc(O)c3ncccc23)cc1`: the manual score is 1 (active).
Next, `COc1cccc2c1OC[C@@H](CO)[C@H]2N(C)C(=O)Nc1ccccc1`: 0 (inactive); `O=C(NNC(=O)c1cccnc1SCc1cccc([N+](=O)[O-])c1)c1ccccn1`: 1 (active); `CNC(=O)c1ccc2nc(NC(C)=O)sc2c1`: 0 (inactive).
Next, `CCOc1cc(C2NN=C(c3ccc(C)cc3)S2)ccc1O` (configuration not stated): 1 (active); `CCOC(=O)C1CCCN(C(=O)c2cc(-c3ccccc3)on2)C1` (configuration not stated): 0 (inactive); `CCCCn1c(SCc2nc(N)nc(Nc3ccccc3C)n2)nc2ccccc2c1=O`: 0 (inactive).
With `CC1(C)Cc2ccccc2C(/C(=N\Nc2cccc(Cl)c2)C(N)=O)=N1` the figure was 0 (inactive); with `COc1ccc(OCC(=O)NC(=S)Nc2ccc(N3CCOCC3)c(Cl)c2)cc1`, 0 (inactive).
On to `CC(C)(C)OC(=O)COc1cc(O)c2c(=O)cc(-c3ccccc3)oc2c1`, for which the manual score is 0 (inactive).
In the case of `CN(C=O)CP(=O)(O)CCN1CCCC1=O`, the manual score was 0 (inactive).
With `CCCOc1nc2c(c(=O)n(C)c(=O)n2C)n1Cc1cccc2ccccc12` the figure was 0 (inactive); with `CN1C(=O)NC(c2ccccc2)C2=C1CN(Cc1ccccc1)C2=O` (configuration not stated), 0 (inactive); with `CC(C)Sc1nc2c(c(=O)[nH]1)C(c1cccs1)C1=C(CC(C)(C)CC1=O)N2` (configuration not stated), -1 (active).
Next, `CC12CN(Cc3ccccc3)CC(C)(CN(Cc3ccccc3)C1)C2=NO`: 0 (inactive); `CCN(CC)C(=O)CSc1nnc(NC(=O)CCc2ccccc2)s1`: 0 (inactive).
Next, `O=C1NC(=S)S/C1=C\c1ccc(SCc2ccccc2)o1`: 1 (active).
In the case of `CC(C)N(CCn1c(=S)[nH]c2ccccc2c1=O)C(C)C`, the manual score is 1 (active).
Next, `COc1ccc(CN(C)CC(=O)NC(=O)NCc2ccccc2)cc1OC`: 0 (inactive).
With `CC(C)c1ccc(-n2cccc2/C=C2/C(=N)N3C=CSC3=NC2=O)cc1` the figure was 0 (inactive).
As to `Cc1csc(NC(=O)C(Cc2ccccc2)n2cccc2)n1` (configuration not stated), the manual score is 0 (inactive).
Consider `CCn1c(SCc2nc(-c3ccccc3)no2)nc2ccccc21`, for which the manual score was 0 (inactive).
As for `COC(=O)CSc1nc2ncccc2[nH]1`, the manual score was 0 (inactive).
Take `CCn1c(CCNC(=O)c2cccs2)nnc1SCC(=O)Nc1ccc(Cl)cc1`: the manual score was 0 (inactive).
With `CC1=C(C)C(c2ccccc2)NC(=S)N1` (configuration not stated) the figure was 0 (inactive); with `COc1ccc(C(=O)Nc2ccc(S(=O)(=O)NCc3ccco3)cc2)cc1OC`, -0.5 (inactive).
As for `CCCCn1c(SCC(=O)/C(C#N)=C(\C)N)nc2ccccc2c1=O`, the manual score was 1 (active).
For the molecule `CC1(C)Cc2c(sc3[nH]c(=S)n(Cc4ccccc4)c(=O)c23)CO1`, the manual score is 1 (active).
Consider `S=c1[nH]nc(CSCc2ccc(Cl)cc2Cl)n1-c1ccccc1`, for which the manual score is 0 (inactive).
Next, `Cc1oc(-c2ccccc2F)nc1CS(=O)(=O)CC(=O)NCCN(C)C1CCCCC1`: 0 (inactive); `CC1(C)Cc2c(sc3[nH]c(=S)n(Cc4ccco4)c(=O)c23)CO1`: 1 (active).
Take `CC(C)C(=O)Nc1cccc(NC(=O)c2cc3ccccc3o2)c1`: the manual score is 0 (inactive).
